# Screens (PubChem BioAssay)
# Compounds with a hit are over-represented: about 1.2% of the library has one in this group of screens.
# GLA inh pH 4.5: blocks human alpha-galactosidase A at pH 4.5. purified enzyme, 4-MU-alpha-Gal fluorescence, pH 4.5. P06280. activity change, negative = inhibition, % at 105 µM. 230,000 tested, under 10 active
# Target sequence (P06280 whole entry, looked up): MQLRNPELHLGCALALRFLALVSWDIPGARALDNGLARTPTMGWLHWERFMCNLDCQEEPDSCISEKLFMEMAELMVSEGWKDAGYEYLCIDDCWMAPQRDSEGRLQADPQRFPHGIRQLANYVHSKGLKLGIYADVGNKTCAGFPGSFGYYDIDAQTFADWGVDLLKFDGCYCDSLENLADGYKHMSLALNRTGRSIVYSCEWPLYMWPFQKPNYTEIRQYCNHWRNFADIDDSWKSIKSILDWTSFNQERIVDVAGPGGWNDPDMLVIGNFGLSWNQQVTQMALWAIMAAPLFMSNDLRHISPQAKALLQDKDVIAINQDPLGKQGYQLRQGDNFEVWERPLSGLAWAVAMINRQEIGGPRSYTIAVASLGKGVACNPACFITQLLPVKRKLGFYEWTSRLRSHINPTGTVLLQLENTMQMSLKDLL
# HTT ATP protect: cytoprotection in Huntington HTT-Q103 PC12 cell model; Potency, µM (titrated, usually from 56.4 µM), hits mostly activators; AID 1471; PC12 HTT-Q103 induced, cytoprotection, ATP luminescence, 40 h; 0.14% of 230,000 active; note: nearly all actives have a fitted effect of over 45% in size
#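 Stable PC12 Q103-GFP cells in serum-supplemented, phenol red-free DMEM; induction by tebufenozide at 100 nM final; compound dose series; cell viability quantified luminescently from ATP.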
# HttQ103 aggreg: mutant huntingtin aggregation inhibition. 1.1% of 220,000 active. AID 1688. PC12 HttQ103-GFP aggregates, Acumen cytometry, 40 h. Potency, µM (highest dose often 46.1 µM), hits mostly inhibitors; note: nearly all actives have a fitted effect of over 60% in size
#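 PC12 cells stably carrying ecdysone-inducible HTT exon 1 Q103–GFP were induced with tebufenozide (100 nM final) and treated with library compounds in titration. GFP aggregates in lysates were counted by laser scanning cytometry.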
# GLA spleen mod: alpha-galactosidase A (human) modulation; 0.008% of 240,000 active; human spleen homogenate, 4MU-alpha-Gal fluorescence, 40 min; Potency, µM (highest dose often 80 µM), most hits filed as inhibitors; P06280
#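 Spleen homogenate 1 ug + cpd (titration) + 4-MU-alpha-D-galactopyranoside 1 mM; 37C 40 min; 50 mM citrate/phosphate pH 5.0, 0.01% Tween-20; stop pH 10; fluorescence 365/440; AC50 via Hill.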
# ERK EGF inh: blocks ERK signaling stimulated by EGF; HEK293-V1b, EGF-stimulated phospho-ERK AlphaScreen; Potency, µM (titrated, usually from 11.5 µM), most hits filed as inhibitors; 0.41% of 130,000 active; AID 1454; note: nearly all actives have a fitted effect of over 55% in size
#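 HEK293 cells stably expressing V1b receptor, serum-reduced (1% FBS) overnight, got compound for 30 min at 37C, then 25 nM EGF for 5 min. Lysate phospho-ERK read by AlphaScreen SureFire; AC50 from Hill fits.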
# Numbers stand for hits; i = inactive; ? = inconclusive; nt = no result given; [ ] = another dose, or the depositor's remark. Calls come from the whole dose curve; as a rule, active = well fitted curve in the direction sought with a large enough effect; inconclusive = small, poorly fitted or top-dose-only effect, or another doubt; inactive = no such curve, though single readings can be large; an effect the other way counts as inactive or inconclusive.
SMILES,GLA inh pH 4.5,HTT ATP protect,HttQ103 aggreg,GLA spleen mod,ERK EGF inh
CSCC[C@H](NC(=O)[C@H](Cc1ccccc1)NC(=O)[C@H](Cc1cnc[nH]1)NC(=O)CNC(=O)[C@@H](NC(=O)[C@H](C)NC(=O)[C@H](Cc1c[nH]c2ccccc12)NC(=O)[C@H](CC(C)C)NC(=O)[C@H](CC(N)=O)NC(=O)CN)[C@@H](C)O)C(N)=O,nt,nt,nt,i,nt
O=C(c1cnccn1)N1CCC2(CC1)CN(c1cccc(-c3ccccc3)c1)C2,nt,i,nt,i,i
CC(=O)c1ccc(-c2cccc(C3C4C=CCCC4(C)C(=O)N3Cc3ccccc3)c2)cc1 (centres undefined),nt,nt,nt,i,nt
Cc1cc(C)c(S(=O)(=O)/N=C2/C=C(SCC(=O)O)C(=O)c3ccccc32)cc1C,i,i,12.6µM,?,i
COc1ccc(S(=O)(=O)N(C(C)=O)c2ccc(OC(C)=O)c3ccccc23)cc1[N+](=O)[O-],?,i[10 µM],6.3µM,i,nt
CCOc1ccc(N(C(=O)OC(C)(C)C)C(=O)c2ccc(O[Si](C)(C)C(C)(C)C)cc2)c(I)c1,nt,nt,nt,i,nt
COc1ccc(-n2ncc(Cl)c(Cl)c2=O)cc1,i,nt,4µM,i,i
Nc1ncnc(NCc2ccccc2)c1[N+](=O)[O-],i,nt,11µM,i,i
O=[N+]([O-])c1ccc(/C=N/n2c(C3CCCCC3)n[nH]c2=S)cc1,i,i,i,i,nt
N#Cc1ccccc1OCC(O)CS(=O)(=O)c1ccccc1 (centres undefined),i,i,i[9.22 µM],i,i
C=CCSc1nnc(NC(=O)CSc2nc(CCC)cc(=O)[nH]2)s1,i,i[10 µM],11µM,i,nt
CCN1CCc2c(sc(NC(=O)Nc3ccc(Cl)c(Cl)c3)c2C(N)=O)C1,i,nt,11µM,i,i
Cc1cccc(C(=O)N2CCN(c3ccc(C(F)(F)F)cn3)CC2)c1C,i,i,16µM,i,nt
Nc1nc(Cl)cc(N2CCC(c3cc(-c4ccc(Cl)cc4)n[nH]3)CC2)n1,i,i,?,i,nt
CNCCCCc1cnc(C)c2[nH]c3ccccc3c12,i,3.5µM,nt,i,i
CN(C)CCCn1c(-c2ccccc2)nc(=S)c2c1CCCC2,i,i,i,i,nt
CN1/C(=C\C=N\NC(=O)c2ccccc2Br)C(C)(C)c2ccccc21,i,i[10 µM],11µM,i,?
CC(C)c1ccccc1-n1c(SCC(=O)N2CCc3ccccc3C2)nc2ccccc2c1=O,i,i[10 µM],i,i,i
Cn1c(=O)c2ncn(CC(=O)NCCOc3ccccc3)c2n(C)c1=O,i,i,i,i,nt
C=CCOn1c(C)c(C(C)=O)c2c3nonc3ccc21,i,i[1.9 µM],11.2µM,i,i
COc1ccc(C2CC(c3ccc4ccccc4c3)=NN2C(=O)CNC2CCCCC2)cc1 (centres undefined),i,i,i,i,i
Cc1cc(C)c(S(=O)(=O)Nc2cc(SCC(=O)O)c(O)c3ccccc23)cc1C,i,i[10 µM],i,i,i
COc1cc2c(C#N)c(N3CCN(C)CC3)nc(N)c2c(N)n1,i,i,i,i,nt
CC(N)(COP(=O)(O)O)C(=O)O (centres undefined),nt,i,nt,i,nt
N#C/C(=C\c1cc([N+](=O)[O-])ccc1Cl)C(N)=O,i,1.3µM,i,i,i
SMILES,GLA inh pH 4.5,HTT ATP protect,HttQ103 aggreg,GLA spleen mod,ERK EGF inh
CCCCCCCCCCCCCCC(C(=O)OC)C(O)(CC(=O)OC)C(=O)OC (centres undefined),i,nt,nt,i,i
CCCCCCNc1nc(NCc2ccco2)nc(OCC)n1,i,i,10µM,i,nt
Cc1sc2ncnc(N/N=C/c3ccccc3O)c2c1C,i,i[10 µM],2.5µM,i,i
COC(=O)[C@@]1(Cc2ccc(OC)cc2)[C@H]2c3cc(C(=O)N4CCCC4)n(CCc4ccc(O)c(O)c4)c3C[C@H]2CN1C(=O)c1ccccc1,i,11.2µM,nt,i,i
OCc1cccc(Cl)c1Cl,nt,nt,nt,i,nt
CCN1CCc2c(sc(NC(=S)NC(=O)c3ccco3)c2C(N)=O)C1,i,i[10 µM],i[9.22 µM],i,i
O=c1c2cccc3c2c(nn1CN1CCOCC1)-c1ccccc1-3,i,i,?,i,nt
CSc1ccc(Cl)c(C(=O)NCC(C)C)c1,i,i[0.074 µM],2µM,i,nt
Cc1nc2ccccc2c2oc(C(=O)NCC3COc4ccccc4O3)cc12 (centres undefined),i,i[10 µM],?,i,?
CN(C)S(=O)(=O)N1CCN(S(=O)(=O)c2ccc(F)cc2)CC1,i,i,i,i,nt
COCCn1c(SCC(=O)N2CCc3ccccc3C2)nc2cc(Cl)ccc2c1=O,i,nt,i,i,i
c1ccc(-c2nc(N3CCN(c4ccccc4)CC3)nc(-n3ccnc3)n2)cc1,i,i,14.1µM,i,nt
COCCn1c(C(=O)N2CCCC2)cc2c1C[C@H]1CN(C(=O)c3ccccc3)[C@@](Cc3ccccc3)(C(=O)OC)[C@@H]21,i,i,nt,i,i
CCCn1c(SCC(=O)c2ccc(CC)cc2)n[nH]c1=O,i,?,0.89µM,i,nt
